The list is not random: actives were taken first. Their share in the collection is about 3.5%.
FBW7 activator = FBW7 E3 ligase activators, primary screen, biochemical, AlphaScreen, human; AlphaScreen FBW7–phospho-cyclin E peptide binding, activator screen; hit rate 0.13% among 650,000; normalized activity (activation), % at 26.1 µM; F-box/WD repeat-containing protein 7 (Homo sapiens), Q969H0; AID 1259310, 2017; in the data active means normalized activity above about 1.9%;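 further: purified mutant Fbw7 with reduced substrate affinity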
Target sequence (Q969H0 whole entry, looked up): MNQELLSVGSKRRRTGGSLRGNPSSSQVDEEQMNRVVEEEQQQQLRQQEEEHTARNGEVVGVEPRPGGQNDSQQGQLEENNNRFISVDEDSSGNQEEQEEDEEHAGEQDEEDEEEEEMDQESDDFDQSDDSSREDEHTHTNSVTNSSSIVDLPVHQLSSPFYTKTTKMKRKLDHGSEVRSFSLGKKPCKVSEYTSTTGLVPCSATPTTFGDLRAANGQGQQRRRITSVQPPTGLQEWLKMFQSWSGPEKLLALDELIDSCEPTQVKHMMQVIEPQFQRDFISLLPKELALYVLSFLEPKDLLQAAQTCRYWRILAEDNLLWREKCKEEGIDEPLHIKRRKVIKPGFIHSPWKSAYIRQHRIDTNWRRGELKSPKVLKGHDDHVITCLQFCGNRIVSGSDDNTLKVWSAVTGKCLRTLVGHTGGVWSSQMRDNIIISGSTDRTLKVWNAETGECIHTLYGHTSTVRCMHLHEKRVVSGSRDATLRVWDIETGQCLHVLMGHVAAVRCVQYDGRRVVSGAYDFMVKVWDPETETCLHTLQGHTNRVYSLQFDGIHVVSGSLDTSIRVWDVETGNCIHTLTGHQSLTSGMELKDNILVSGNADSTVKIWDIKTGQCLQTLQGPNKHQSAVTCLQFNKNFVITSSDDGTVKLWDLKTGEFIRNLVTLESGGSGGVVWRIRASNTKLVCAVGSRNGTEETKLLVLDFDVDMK
MITF primary = MITF inhibitors, primary screen, biochemical, AlphaScreen, human | Microphthalmia-associated transcription factor (Homo sapiens), O75030 | AlphaScreen MITF homodimerization, bead proximity signal | inhibition, % at 2.6 µM | hit rate 0.91% among 650,000; in the data active means inhibition above about 50%;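 further: 0% = vehicle wells with protein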
TEAD-YAP inh = TEAD-YAP interaction inhibition, primary screen, TEAD-YAP interaction inhibitor project, luminescence, HEK-TIYL cells; TEAD-Gal4/YAP UAS-luciferase luminescence; hit rate 1.4% among 640,000; AID 1259422, 2018; inhibition, % at 9.12 µM; in the data active means inhibition above about 32%;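 further: 0% = median of test compound wells and 100% = reference inhibitor wells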
GPR151 ag = activators of human GPR151, primary screen, cell-based, PathHunter beta-arrestin, luminescence; AID 1508602, 2020; PathHunter beta-arrestin GPR151 cells; activation, % at 11.2 µM; hit rate 1% among 650,000; in the data active means activation above about 4.9%;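 further: 0% = median of compound wells and 100% = cells with positive control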
* marks the source's active call; other numbers are inactive results.

SMILES | FBW7 activator | MITF primary | TEAD-YAP inh | GPR151 ag
CC(=O)NC(c1ccc(C)cc1)c1ccc2cccnc2c1O (configuration not stated) | -2 | 51* | 85* | -1
CN=c1scc(-c2ccccc2Br)n1/N=C/c1ccc(O)cc1O | 0 | 6 | 96* | -3
O=C(CSc1nc2ccc(NC(=O)c3ccccc3C(=O)O)cc2s1)NCc1ccccc1 | 0 | 5 | 41* | -1
CCCCC(=O)NC(c1ccc(OC)cc1)c1ccc2cccnc2c1O (configuration not stated) | -2 | 41 | 80* | 0
O=C(CSC1=NCCS1)NCc1ccccc1 | 0 | 17 | -3 | 1
COc1ccc(-c2noc(-c3cccc([N+](=O)[O-])c3C)n2)cc1OC | 0 | 18 | 3 | 0
O=C(c1ccco1)N1CCN(C(=O)N2c3ccccc3Sc3ccccc32)CC1 | 0 | 22 | 51* | 0
COc1ccc(-c2cc(C(F)(F)F)n3nc(C(=O)NCc4ccccc4)c(Cl)c3n2)cc1 | 0 | 11 | -13 | 1
CC(=O)c1ccc(N2CCN(C(=O)c3ccc4c(c3)OCO4)CC2)cc1 | 0 | -11 | -8 | 0
COc1ccc(-c2nnc(SCC(=O)N(C)C)n2C2CCCCC2C)cc1 (configuration not stated) | 0 | 5 | -5 | -1
CCCN1CCC2(CCC(CNC(=O)c3ccccc3)O2)CC1 (configuration not stated) | 0 | 12 | 3 | 3
COC(=O)c1cc2sccc2n1CC(=O)c1ccccc1 | 0 | 13 | 6 | 3
NC(=O)c1ccccc1N=Cc1ccc(Br)s1 | 0 | 14 | 8 | 3
N#CCCN(C(=O)CCl)c1cccc(Cl)c1 | 0 | 3 | 74* | 0
COc1ccc(C(=O)/C(=C\c2ccco2)N2C=CC=CC2=C(C#N)C#N)cc1 | 0 | 5 | 43* | -4
CCCC(CCn1c(C)[n+](CC)c2ccc(C#N)cc21)S(=O)(=O)O (configuration not stated) | 1.9* | 9 | 14 | -1
Cc1ccc2oc(=O)c3cnn(CC(=O)N(C)Cc4ccco4)c3c2c1 | 0 | -4 | 0 | -1
CCCCN(CC)S(=O)(=O)c1ccc(C(=O)Nc2sc3c(c2C(=O)OCC)CCN(C)C3)cc1 | 2 | 13 | 7 | -1
COc1ccccc1N1CCN(C(=O)c2sc3ncnc(N4CCN(c5ccccn5)CC4)c3c2C)CC1 | 0 | -5 | 35* | -1
Cc1ccccc1NC(=O)c1cccc2c1C(=O)c1ccccc1-2 | 0 | 12 | 53* | 0
Cc1ccc(OCC(=O)Oc2cccc(NC(=O)c3ccccc3Cl)c2)cc1C | 0 | 3 | 61* | 0
CCCCP(=Nc1ccccc1)(N(CC)CC)N(CC)CC | 0 | 8 | 92* | 1
COc1ccc(C(=O)c2ccc(Br)c([N+](=O)[O-])c2)cc1 | 0 | 35 | 64* | 0
CC(=O)Nc1ccc(Nc2nc(Nc3nc4ccccc4n3C)nc3c2ncn3-c2ccccc2)cc1 | 0 | -1 | 32* | 1
COc1ccc(-c2cc(C(=O)NCc3ccco3)no2)cc1 | 0 | 10 | -71 | 1
SMILES | FBW7 activator | MITF primary | TEAD-YAP inh | GPR151 ag
CCC(=O)N1CCN(S(=O)(=O)c2ccc(C)cc2)C1c1ccc(N(CC)CC)cc1 (configuration not stated) | 0 | 4 | 5 | -1
Cc1ccc(C2C(C#N)=C(SCC(=O)Nc3cccc(C)c3C)NC3=C2C(=O)CCC3)o1 (configuration not stated) | 0 | -12 | 64* | 1
NC(CO)C(=O)N/N=C/c1ccc(O)c(O)c1O (configuration not stated) | -1 | 96* | -5 | 0
CN1CCN(CCOCCOc2ccccc2Br)CC1 | 0 | 30 | -1 | -1
CC(C)(C)OC(=O)N1CCC[C@H](Nc2ccnc(Cl)n2)C1 | 0 | 3 | -41 | 1
O=C(Nc1cccc(O)c1)c1cc(-c2ccc(Cl)cc2)on1 | 0 | -9 | 81* | -3
COC(=O)COc1ccc(S(=O)(=O)Nc2cccc(C(C)=O)c2)cc1C | 0 | 8 | 5 | -1

Compound activity (PubChem)
